# Measured values taken from PubChem BioAssay (Tox21).
# A number with no mark means an inactive call. Entries that show only a call come without a potency. Active and inactive are the calls of the source. Calls come from the whole dose curve.
# Assay: G protein-coupled receptor (GPCR) small molecule agonists, calcium flux assay: HEK293 wild type cell line counter screen (AID 1920065)
# Details: HEK293 WT calcium flux, fluorescence, agonist mode; series mostly up to 57.6 µM
# From the text: U.S. Tox21 Program National Center for Advancing Translational Sciences [NCATS] Division of Preclinical Innovation [DPI] U.S. Environmental Protection Agency [EPA] National Institutes of Environmental Health Sciences [NIEHS] National Toxicology Program [NTP] U.S. Food and Drug Administration [FDA] Assay overview: The increased intracellular calcium release that occurred upon G protein-coupled receptor (GPCR) activation led to the frequent use of calcium flux assays to detect GPCR activation. For the purpose of studying and screening compounds that may activate GPCR, receptor-overexpressing models were typically generated using Hek293 wild-type (WT) cells. In order to eliminate the compounds that may have induced calcium release for non-specific activation, a counter-assay utilizing calcium flux on Hek293 WT cells was performed. The data were formulated in order to serve as a control for any calcium flux detection utilizing Hek293 cells with either GPCR overexpression or gene modification. The procurement of Hek293 WT cells from ATCC. Fluorescence intensity can be utilized to determine the activation of the compound in a calcium flux assay. As a counter control, this cell line was utilized to screen the Tox21 10K compound library.
# Assay Protocol Summary: Hek293 cells were dispensed at 1500cells/4uL/well in 1536-well black wall/clear bottom plates using a multidrop dispenser. After the assay plates were incubated at a 37 C/5% CO2 incubator for 18 hours, 4 uL of Calcium Dye Solution was added to each well. The plates were incubated at 37 C for 1 hour. For agonist mode, 23 nL of compounds dissolved in DMSO, positive control (ATP) or DMSO only was transferred to the assay plate by a pin tool station. The fluorescence intensity in the plates was measured using FDSS 7000EX kinetic plate reader with a filter set of Ex/Em=480/540 for 3 min at 1 sec intervals. Each test compound was measured at 15 concentrations and in triplicates.
Structure (SMILES),Potency,activation
N=C(N)c1ccccc1,inactive,
CC(C)Nc1ccccc1,inactive,
O=Cc1ccc(C(=O)O)cc1,inactive,
Cc1cc(C)c(C)c(O)c1,inactive,
NS(=O)(=O)c1ccccc1Cl,inactive,
Cn1c(=O)c2[nH]c(Br)nc2n(C)c1=O,inactive,
CCCCCCCCCCCCCCCCBr,,-0.623% [at 11.8 µM]
Nc1cc(-c2ccncc2)c[nH]c1=O,inactive,
CCC(C)SSC(C)CC (stereo not given),inactive,
C1CCCNCCC1,inactive,
CCCCC(CC)COCC1CO1 (stereo not given),inactive,
C=C(C)C(=O)OCCNC(C)(C)C,inactive,
NC(=O)NNc1ccccc1,inactive,
CCOC(=O)CCC(C)=O,inactive,
Cc1cc(C)cc(N)c1,inactive,
C=CCOCC(CO)(COCC=C)COCC=C,inactive,
CC(=O)/C=C/C1C(C)=CCCC1(C)C (stereo not given),inactive,
O=C(O)[C@@H](O)[C@H](O)[C@H](O)[C@@H](O)C(=O)O,inactive,
O=[N+]([O-])c1cncn1CCN1CCOCC1,inactive,
CCOC(=O)C(C)Oc1ccc(Oc2cnc3cc(Cl)ccc3n2)cc1 (stereo not given),inactive,

Structure (SMILES),Potency,activation
C[C@@H]1CC(=O)NN=C1c1ccc(NN=C(C#N)C#N)cc1,inactive,
CC[C@H](C)[C@H](N)C(=O)O,inactive,
O=C(O)CC(=O)O,inactive,
CC(=O)N(CC(O)CO)c1c(I)c(C(=O)NCC(O)CO)c(I)c(C(=O)NCC(O)CO)c1I (stereo not given),inactive,
CCCCC(O)/C=C(C)/C=C/C=C/C(=O)N1CCCC1=O (stereo not given),inactive,
CC(=C(CCOC(=O)C(C)C)SSC(CCOC(=O)C(C)C)=C(C)N(C=O)Cc1cnc(C)nc1N)N(C=O)Cc1cnc(C)nc1N,inactive,
CC1(C)C(=O)N(Br)C(=O)N1Cl,inactive,
CCCCCCCCCC/C=C/C#N,inactive,
COc1cc(C=O)ccc1OC(=O)C(C)C,inactive,
Cc1ccc(C2OC[C@@H]3OC(c4ccc(C)cc4)O[C@H]([C@H](O)CO)[C@@H]3O2)cc1 (stereo not given in full),inactive,
O=[N+]([O-])c1ccc(CCO)cc1,inactive,
c1ccc(CNCc2ccccc2)cc1,inactive,
CCC(=O)CC,inactive,
COc1cccc(OC)c1C(=O)O,inactive,
O=C(O)c1ccccc1C(c1ccc(O)cc1)c1ccc(O)cc1,inactive,
CN(C)c1ccc(Cc2ccc(N(C)C)cc2)cc1,inactive,
CN=C(NC#N)NCCSCc1nc[nH]c1C,inactive,
COc1nc(C)nc(NC(=O)NS(=O)(=O)c2ccccc2OCCCl)n1,inactive,
CCCCCCCCCCCCCCCC,inactive,
CC(C)=CCC/C(C)=C/C#N,inactive,
